This passage reports cFRET/donor change results from the supplement of paper PMC9877034.

SMILES strings stand for the structures. Where a name gives a salt, the structure may show the parent alone. Whole data set: some 1,000 compounds, median “cFRET/donor change relative to DMSO, normalised to beta-lapachone positive control (supercomplex I-IV assembly)” near 0.18, cut for the lowest 2% near -1. This is one part of a sample in which the lowest values are shown more often than they occur.

This test deals with C2C12 (NDUFB8-AcGFP / COX8A-DsRed-Monomer FRET reporter). The test is described as follows: cFRET/donor change relative to DMSO, normalised to beta-lapachone positive control (supercomplex I-IV assembly) (fraction of beta-lapachone effect); higher = more respiratory supercomplex assembly. To be noted: 40 µM; 24 h. As to the method:
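Cells were treated with 40 uM compound for 24 h and imaged on an IN Cell Analyzer 6000. Corrected FRET was divided by donor signal (cFRET/donor) and measured in two replicate experiments. The score is (mean cFRET/donor of compound - mean DMSO) / (mean beta-lapachone 40 uM - mean DMSO). Compounds flagged for prominent cell death, abnormal morphology or decreased cell number were excluded.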
Take `Cc1c2ccncc2c(C)c2c1[nH]c1ccccc12` [Ellipticine]: the cFRET/donor change is -2.44. `NC(CCP(=O)(O)O)C(=O)O` (racemic) [(±)-2-Amino-4-phosphonobutyric acid] displayed a cFRET/donor change of 0.0445. `CN1CCC[C@@H]1Cc1c[nH]c2ccc(Nc3ncccc3[N+](=O)[O-])cc12` came in with a cFRET/donor change of 0.0254. Next, `C#CCN[C@H](C)Cc1ccccc1` [R-(-)-Desmethyldeprenyl hydrochloride]: -0.331; `C[N+](C)(C)CC#CCOC(=O)Nc1cccc(Cl)c1`: 0.565.
